# Results published in PubChem BioAssay (Tox21).
# Active and inactive are the calls of the source. Entries that show only a call come without a potency. Unless noted, calls follow the shape of the dose curve; as a rule, active = well fitted curve in the direction sought with a large enough effect in the repeat runs; inconclusive = weak or mixed curves; inactive = no such curve, though single readings can be large; an effect the other way counts as inactive or inconclusive.
# Tests used:
# [1] = qHTS assay to identify small molecule antagonists of the glucocorticoid receptor (GR) signaling pathway - cell viability counter screen (AID 720693); also: nearly all actives have a fitted effect of over 55% in size
# [2] = qHTS assay for identifying genotoxic compounds that show differential cytotoxicity against isogenic chicken DT40 cell lines with known DNA damage response pathways - wild type cell line (AID 743012); also: nearly all actives have a fitted effect of over 60% in size; also: potency is read from the fitted curve at half-maximal effect
# Method in brief: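 Viability by ATP luminescence (CellTiter-Glo, 30 min RT) after 40 h compound treatment at 37 C/5% CO2, using 300 parental DNA repair-proficient DT40 cells per well.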
# [3] = qHTS assay for identifying genotoxic compounds that show differential cytotoxicity against isogenic chicken DT40 cell lines with known DNA damage response pathways - Rev3 mutant cell line (AID 743014); also: nearly all actives have a fitted effect of over 55% in size; also: potency is read from the fitted curve at half-maximal effect
# [4] = qHTS assay for identifying genotoxic compounds that show differential cytotoxicity against isogenic chicken DT40 cell lines with known DNA damage response pathways - Rad54/Ku70 mutant cell line (AID 743015); also: nearly all actives have a fitted effect of over 60% in size; also: potency is read from the fitted curve at half-maximal effect
# [5] = qHTS assay to identify small molecule antagonists of the androgen receptor (AR) signaling pathway - cell viability counter screen (AID 743033; also: nearly all actives have a fitted effect of over 45% in size)
# [6] = qHTS assay to identify small molecule antagonists of the androgen receptor (AR) signaling pathway using the MDA cell line - cell viability counter screen (AID 743041; also: nearly all actives have a fitted effect of over 45% in size)
# Method in brief: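 Using the breast carcinoma line MDA-kb2 AR-luc, test chemicals were co-incubated with R1881 for 16 h; CellTiter-Fluor reagent, added at 15.5 h, provided a fluorescence measure of live cells.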
# [7] = qHTS assay to identify small molecule antagonists of the thyroid receptor (TR) signaling pathway - cell viability counter screen (AID 743064); also: nearly all actives have a fitted effect of over 50% in size; also: potency is read from the fitted curve at half-maximal effect
# Method in brief: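 Plate GH3.TRE-Luc cells; incubate 4 h at 37 °C; add compound, then T3 to 1 nM final; incubate 23.5 h; add CellTiter-Fluor; incubate 30 min at 37 °C, 5% CO2; read fluorescence.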
# [8] = qHTS assay to identify small molecule antagonists of the thyroid receptor (TR) signaling pathway (AID 743065); also: nearly all actives have a fitted effect of over 55% in size; also: potency is read from the fitted curve at half-maximal effect
# Method in brief: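 Antagonism measured as loss of luciferase signal in GH3 cells stably carrying a TRE-luciferase reporter, co-treated with compound and T3 (1 nM final) for 23.5 h at 37 C. Viability was read in the same well by CellTiter-Fluor.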
# [9] = test system: thyroid hormone receptor (rat, GH3 cells); test: qHTS assay to identify small molecule agonists of the thyroid receptor (TR) signaling pathway (AID 743066; calls by dose curve)
# [10] = qHTS assay to identify small molecule antagonists of the estrogen receptor alpha (ER-alpha) signaling pathway - cell viability counter screen (AID 743074; calls by dose curve; also: nearly all actives have a fitted effect of over 45% in size)
# [11] = qHTS assay to identify small molecule antagonists of the estrogen receptor alpha (ER-alpha) signaling pathway using the BG1 cell line - cell viability counter screen (AID 743081);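 also: compound given together with 17beta-estradiol as the ER stimulus; series mostly up to about 70 µM; nearly all actives have a fitted effect of over 45% in size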
# Aromatase (Homo sapiens) = Aromatase (Homo sapiens) (UniProt P11511); test: qHTS assay to identify aromatase inhibitors (AID 743083); also: series mostly up to about 70 µM; nearly all actives have a fitted effect of over 55% in size
# Aromatase (Homo sapiens), sequence (P11511 whole entry, looked up): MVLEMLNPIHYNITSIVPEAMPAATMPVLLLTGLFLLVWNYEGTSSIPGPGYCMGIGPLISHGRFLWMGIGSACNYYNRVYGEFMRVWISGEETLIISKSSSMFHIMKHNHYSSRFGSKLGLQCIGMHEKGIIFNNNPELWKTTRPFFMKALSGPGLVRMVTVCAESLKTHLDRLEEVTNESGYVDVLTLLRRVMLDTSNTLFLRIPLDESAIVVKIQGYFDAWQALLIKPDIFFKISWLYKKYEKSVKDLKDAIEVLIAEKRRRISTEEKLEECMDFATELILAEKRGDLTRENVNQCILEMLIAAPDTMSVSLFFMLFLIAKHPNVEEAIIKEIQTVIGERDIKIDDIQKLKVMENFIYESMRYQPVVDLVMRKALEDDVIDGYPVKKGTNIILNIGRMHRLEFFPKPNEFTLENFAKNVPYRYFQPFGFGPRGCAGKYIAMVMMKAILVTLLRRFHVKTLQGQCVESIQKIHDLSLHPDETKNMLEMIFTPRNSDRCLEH
# [12] = biological target: Androgen receptor (Homo sapiens) (UniProt P10275); test: qHTS assay to identify small molecule agonists of the androgen receptor (AR) signaling pathway using the MDA cell line (AID 743040; also: potency is read from the fitted curve at half-maximal effect; nearly all actives have a fitted effect of over 20% in size)
# Androgen receptor (Homo sapiens), sequence (P10275 whole entry, looked up): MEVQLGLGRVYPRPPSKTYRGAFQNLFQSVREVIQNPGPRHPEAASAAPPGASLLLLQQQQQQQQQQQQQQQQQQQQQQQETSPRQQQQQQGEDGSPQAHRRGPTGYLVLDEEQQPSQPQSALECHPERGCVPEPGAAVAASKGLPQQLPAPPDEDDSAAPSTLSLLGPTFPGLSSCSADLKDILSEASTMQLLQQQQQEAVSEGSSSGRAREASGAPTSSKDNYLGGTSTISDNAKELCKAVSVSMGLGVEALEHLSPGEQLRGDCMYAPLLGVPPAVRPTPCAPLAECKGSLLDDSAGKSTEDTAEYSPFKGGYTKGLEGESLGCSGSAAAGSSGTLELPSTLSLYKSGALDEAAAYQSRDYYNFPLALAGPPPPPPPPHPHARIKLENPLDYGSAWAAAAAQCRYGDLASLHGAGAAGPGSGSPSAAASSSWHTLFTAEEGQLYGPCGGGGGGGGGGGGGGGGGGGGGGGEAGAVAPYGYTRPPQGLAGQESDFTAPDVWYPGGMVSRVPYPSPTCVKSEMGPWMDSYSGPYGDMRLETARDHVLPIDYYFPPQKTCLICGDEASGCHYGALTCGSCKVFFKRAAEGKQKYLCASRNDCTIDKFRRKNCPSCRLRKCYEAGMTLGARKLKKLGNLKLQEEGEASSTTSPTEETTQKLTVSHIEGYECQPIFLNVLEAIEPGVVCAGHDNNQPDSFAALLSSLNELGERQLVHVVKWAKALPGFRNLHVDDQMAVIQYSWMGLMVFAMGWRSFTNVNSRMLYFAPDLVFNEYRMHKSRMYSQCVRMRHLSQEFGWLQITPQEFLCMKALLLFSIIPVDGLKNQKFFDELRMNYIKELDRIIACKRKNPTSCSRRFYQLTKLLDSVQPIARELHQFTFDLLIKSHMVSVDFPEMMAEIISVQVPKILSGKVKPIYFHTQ
# Method in brief: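 Stable MMTV-luciferase reporter in MDA-kb2 cells; note the promoter carries GR as well as AR response elements. 16 h compound treatment, 37C, 0% CO2; ONE-Glo luminescence endpoint.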
# [13] = biological target: Estrogen receptor (Homo sapiens) (UniProt P03372); test: qHTS assay to identify small molecule agonists of the estrogen receptor alpha (ER-alpha) signaling pathway (AID 743075; calls by dose curve; also: potency is read from the fitted curve at half-maximal effect)
# Estrogen receptor (Homo sapiens), sequence (P03372 whole entry, looked up): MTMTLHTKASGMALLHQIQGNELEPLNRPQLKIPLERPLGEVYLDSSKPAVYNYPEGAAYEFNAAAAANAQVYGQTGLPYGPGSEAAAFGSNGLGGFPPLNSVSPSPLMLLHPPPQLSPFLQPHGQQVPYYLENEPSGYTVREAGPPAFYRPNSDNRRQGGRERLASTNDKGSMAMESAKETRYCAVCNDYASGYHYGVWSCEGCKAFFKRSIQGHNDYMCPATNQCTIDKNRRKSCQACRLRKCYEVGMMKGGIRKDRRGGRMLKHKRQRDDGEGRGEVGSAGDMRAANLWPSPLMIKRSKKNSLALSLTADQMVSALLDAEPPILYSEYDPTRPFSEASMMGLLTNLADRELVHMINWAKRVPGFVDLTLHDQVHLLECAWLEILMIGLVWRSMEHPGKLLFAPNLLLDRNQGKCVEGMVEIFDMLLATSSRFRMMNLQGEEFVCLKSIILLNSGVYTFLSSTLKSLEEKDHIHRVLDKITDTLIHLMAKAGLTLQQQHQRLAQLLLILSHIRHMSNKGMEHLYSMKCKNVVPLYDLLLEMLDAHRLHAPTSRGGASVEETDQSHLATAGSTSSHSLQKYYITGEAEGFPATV
# [14] = biological target: Estrogen receptor (Homo sapiens) (UniProt P03372); test: qHTS assay to identify small molecule agonists of the estrogen receptor alpha (ER-alpha) signaling pathway using the BG1 cell line (AID 743079); also: nearly all actives have a fitted effect of over 20% in size; also: potency is read from the fitted curve at half-maximal effect
# [15] = biological target: Estrogen receptor (Homo sapiens) (UniProt P03372); test: qHTS assay to identify small molecule antagonists of the estrogen receptor alpha (ER-alpha) signaling pathway (AID 743069; active = well fitted curve in the direction sought with a large enough effect in the signal ratio in the repeat runs, not every such curve was filed as active; inconclusive = weak or mixed curves, or effect the other way; inactive = no such curve, though single readings can be large or run the other way; the % refers to the signal ratio; also: potency is read from the fitted curve at half-maximal effect)
# Method in brief: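 Fluorescence intensity from a beta-lactamase FRET substrate served as the read-out. Cells: HEK293 with stably integrated ER-alpha-UAS-bla reporter. Agonist 17beta-estradiol was co-added with compounds; incubation 18 hr at 37C, substrate 2 hr at room temperature.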
# [16] = qHTS assay to identify small molecule antagonists of the estrogen receptor alpha (ER-alpha) signaling pathway using the BG1 cell line (AID 743080; calls by dose curve;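 also: BG1 cells stimulated with 17beta-estradiol alongside compound; series mostly up to about 70 µM; nearly all actives have a fitted effect of over 25% in size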)
# Method in brief: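 BG1Luc4E2, endogenous ER-alpha, 4xERE-luc; 5 d charcoal-stripped FBS, phenol red free; 24 h plating; cpd + 17beta-estradiol 21.5 h, 37 C/5% CO2; CellTiter-Fluor viability 30 min, then ONE-Glo luciferase 30 min RT.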
# [17] = biological target: Androgen receptor (Homo sapiens) (UniProt P10275); test: qHTS assay to identify small molecule antagonists of the androgen receptor (AR) signaling pathway (AID 743035; active = well fitted inhibition curve with a large enough effect in the signal ratio in the repeat runs, not every such curve was filed as active; inconclusive = weak or mixed curves, or effect the other way; inactive = no such curve, though single readings can be large or run the other way; the % refers to the signal ratio; also: potency is read from the fitted curve at half-maximal effect)
# Method in brief: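 Antagonist mode: AR-bla HEK293 cells co-treated with test compounds and agonist R1881 for 16 h at 37C, 5% CO2. Beta-lactamase activity read as FRET fluorescence after 2 h room-temperature substrate loading.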
# [18] = biological target: Androgen receptor (Homo sapiens) (UniProt P10275); test: qHTS assay to identify small molecule agonists of the androgen receptor (AR) signaling pathway (AID 743036; active = well fitted activation curve with a large enough effect in the signal ratio in the repeat runs, with a control signal flat, not every such curve was filed as active; inconclusive = weak or mixed curves, or effect the other way; inactive = no such curve, though single readings can be large or run the other way; the % refers to the signal ratio)
# Method in brief: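 Reporter line: GeneBLAzer AR-UAS-bla-GripTite (HEK293). Steps: plate cells, 4 h rest, add compounds, 16 h at 37C, add LiveBLAzer B/G substrate, 2 h at RT, read fluorescence.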
# [19] = biological target: Androgen receptor (Homo sapiens) (UniProt P10275); test: qHTS assay to identify small molecule antagonists of the androgen receptor (AR) signaling pathway using the MDA cell line (AID 743042; also: nearly all actives have a fitted effect of over 55% in size)
# Method in brief: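 Antagonist mode: compounds plus R1881 agonist added to MDA-kb2 AR-luc cells, incubated 16 h at 37C. Luciferase reporter luminescence quantified, with multiplexed CellTiter-Fluor readout for cell viability.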
SMILES,Potency [1],Potency [2],Potency [3],Potency [4],Potency [5],Potency [6],Potency [7],Potency [8],Potency [9],outcome [10],Potency [11],Potency (Aromatase (Homo sapiens)),Potency [12],Potency [13],Potency [14],Potency [15],Potency [16],Potency [17],outcome [18],Potency [19]
Cc1ccccn1,inactive,inactive,inactive,inactive,inactive,inactive,inactive,inactive,inactive,inactive,inactive,inactive,,,,,,,,
Nc1ccc(C(=O)Nc2ccccc2N)cc1,inactive,1.5 µM (active),0.422 µM (active),1.88 µM (active),inactive,inactive,18.8 µM (active),29.8 µM (active),inactive,inactive,inactive,inactive,10.6 µM (active),inactive,33.5 µM (active),,,,,
N#CCCNCCC#N,inactive,inactive,inactive,inactive,inactive,inactive,inactive,inactive,inactive,inactive,inactive,,,inactive,inactive,inactive,inactive,,,
CCCCCCc1ccc(N)cc1,inactive,19.3 µM (active),34.4 µM (active),43.3 µM (active),,inactive,inactive,30.6 µM (active),inactive,inactive,inactive,,,inactive,21.7 µM (active),15.5 µM [inconclusive] (active),,24.5 µM (active),inactive,inactive
Cc1ccc(C)o1,inactive,inactive,inactive,inactive,,inactive,inactive,inactive,inactive,inactive,inactive,inactive,,,,,,,,
NC1CCN(c2nc3c(cc2F)c(=O)c(C(=O)O)cn3-c2ccc(F)cc2F)C1 (stereo unspecified),inactive,10.6 µM (active),13.3 µM (active),18.8 µM (active),,inactive,inactive,23.7 µM (active),inactive,inactive,,inactive,,inactive,inactive,,inactive,,,
CNS(=O)(=O)Cc1ccc2[nH]cc(CCN(C)C)c2c1,inactive,inactive,inactive,inactive,,inactive,inactive,inactive,inactive,inactive,inactive,inactive,,,,,,,,
CC(=O)[C@@]1(O)CC[C@H]2[C@@H]3C[C@H](C)C4=CC(=O)CC[C@]4(C)[C@H]3CC[C@@]21C,inactive,16.8 µM (active),11.9 µM (active),,inactive,inactive,inactive,11.9 µM (active),inactive,inactive,inactive,inactive,,inactive,,,,,,
S=C(S)NCCNC(=S)S,inactive,inactive,inactive,inactive,,inactive,inactive,inactive,inactive,,inactive,inactive,,,,,,,,
FC(F)(F)C(F)(F)C(F)(F)C(F)(F)C(F)(F)C(F)(F)CCI,inactive,inactive,inactive,,inactive,inactive,inactive,inactive,inactive,inactive,inactive,inactive,,inactive,inactive,inactive,inactive,,,
C=Cc1c(C)c2cc3[nH]c(cc4nc(cc5nc(cc1[nH]2)C(C)=C5CCC(=O)O)C(CCC(=O)O)=C4C)c(C)c3C=C,inactive,inactive,inactive,inactive,,inactive,inactive,inactive,inactive,inactive,inactive,inactive,,4.25 µM [inconclusive] (active),1.06 µM (active),,inactive,,,
CN1CCN(C2=Nc3ccccc3Sc3ccc(Cl)cc32)CC1,inactive,8.41 µM (active),6.68 µM (active),10.6 µM (active),,inactive,13.3 µM (active),,,inactive,inactive,inactive,,,,,,,,inactive
C=C(C)C(=O)OCCN(C)C,inactive,inactive,inactive,,inactive,inactive,inactive,inactive,inactive,inactive,inactive,inactive,,inactive,inactive,inactive,inactive,,,
CC1=CC(=O)/C(=C(/C)O)C(=O)O1,inactive,inactive,inactive,,inactive,inactive,inactive,inactive,inactive,inactive,inactive,inactive,,inactive,,inactive,inactive,,,
CC(=O)OCCc1ccccc1,inactive,inactive,inactive,inactive,inactive,inactive,,inactive,inactive,inactive,inactive,inactive,,inactive,inactive,inactive,inactive,,,
CCCCCCCCCC(=O)OCC,inactive,inactive,inactive,inactive,,inactive,,inactive,inactive,,inactive,inactive,,inactive,,inactive,inactive,,,
O=[N+]([O-])c1cc[n+]([O-])cc1,inactive,15.4 µM (active),inactive,inactive,,inactive,,,inactive,inactive,inactive,,,inactive,,,,,,inactive
CN1CCC(OC(c2ccccc2)c2ccccc2)CC1,inactive,11.4 µM (active),12.7 µM (active),11.4 µM (active),inactive,inactive,,,inactive,inactive,inactive,inactive,,inactive,,inactive,inactive,,,
COc1ccccc1OC(=O)Oc1ccccc1OC,inactive,inactive,inactive,inactive,,inactive,inactive,inactive,inactive,inactive,inactive,inactive,,,,,,,inactive,inactive
